Screening results as filed in PubChem.
HT1080-NT tox: kills 2HG-producing HT-1080-NT fibrosarcoma cells; HT-1080-NT fibrosarcoma viability, CellTiter-Glo ATP luminescence, 48 h; Potency, µM (titrated, usually from 46.1 µM), actives largely listed as cytotoxic; 360,000 compounds, 1.6% hits;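 also: NT is the 2HG producing partner of a matched IDH1 knockdown line; nearly all actives have a fitted effect of over 55% in size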
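HT-1080-NT; 750 cells/well; 5% FBS RPMI; 48 h compound, 37 degrees C; CellTiter-Glo luminescence; curve fitting and curve-class assignment.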
KB-V1 cytotox: kills drug-selected multidrug resistant KB-V1 cells; Potency, µM (titrated, usually from 46.1 µM), actives largely listed as cytotoxic; 400,000 compounds, 3.4% hits; AID 1347076; KB-V1 MDR cells viability, CellTiter-Glo, 72 h; also: nearly all actives have a fitted effect of over 60% in size
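Luminescent ATP read-out (CellTiter-Glo, 10 min) measures survival of drug-selected KB-V1 MDR cells after 72 h, 37 degrees C compound exposure. Medium: phenol-red-free DMEM, 10% FBS. Values from fitted concentration-response curves.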
KB-3-1 cytotox: kills parental KB-3-1 adenocarcinoma cells; KB-3-1 viability, CellTiter-Glo ATP luminescence, 72 h; Potency, µM (highest dose often 46.1 µM), hits mostly cytotoxic; 400,000 compounds, 1.4% hits; also: nearly all actives have a fitted effect of over 60% in size
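Here the drug-naive KB-3-1 line serves as comparator for MDR sub-line selectivity; cells received compound titrations, 72 h at 37 °C, then CellTiter-Glo readout.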
HT1080 IDH1KD tx: kills HT-1080 cells with IDH1 knockdown | HT-1080 IDH1 knockdown viability, ATP luminescence, 48 h | Potency, µM (titrated, usually from 46.1 µM), most hits filed as cytotoxic | 360,000 compounds, 2% hits | AID 686971
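Knockdown cells (IDH1KD HT-1080) received compounds 2 h after plating at 750 cells/well and were kept 48 h at 37 °C in 5% FBS RPMI. A CellTiter-Glo luminescence read gave % activity for curve fitting.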
Of the large screens only hits and unclear results are named; the others gave an inactive call. Sampled rows, rich in hits. Any-hit rate of the full collection: about 5.7%. Calls follow the shape of the dose curve; as a rule, active = well fitted curve in the direction sought with a large enough effect; inconclusive = small, poorly fitted or top-dose-only effect, or another doubt; inactive = no such curve, though single readings can be large; an effect the other way counts as inactive or inconclusive.

CCCCn1c(CN(C)Cc2ccccc2)nc2c1c(=O)n(C)c(=O)n2C	KB-V1 cytotox 2.3µM, KB-3-1 cytotox inconclusive
CCCCN(CCCC)c1ccc(C=Nc2ccc(/C=C/c3ccnc4ccccc34)cc2)cc1C	KB-V1 cytotox 23.1µM, KB-3-1 cytotox inconclusive (no result: HT1080-NT tox, HT1080 IDH1KD tx)
Cc1cc(C2(c3ccc(O)c(C)c3)OC(=O)c3ccccc32)ccc1O	none
CC1CCN(C(=O)c2cnn(-c3cccc(Cl)c3)c2C2CCN(C(=O)OC(C)(C)C)CC2)CC1	none (no result: HT1080-NT tox, HT1080 IDH1KD tx)
Cc1ccc(-n2nnnc2-c2cnc3ccc(Cl)cc3c2-c2ccccc2)cc1	KB-V1 cytotox inconclusive, KB-3-1 cytotox 7.3µM
CCC(CC)c1nn2c(=O)cc(COc3ccc(NC(=O)c4ccc(Cl)cc4)cc3)nc2s1	none (no result: HT1080-NT tox, HT1080 IDH1KD tx)
Nc1cnn(C2OC(CO)C(O)C2O)c(=O)n1 (configuration not stated)	KB-V1 cytotox 4.1µM, KB-3-1 cytotox 2.3µM
COc1ccc2c(c1)c1nnc(SC(C)C)nc1n2C	none (no result: KB-V1 cytotox, KB-3-1 cytotox)
O=C1c2ccccc2C(=O)N1CCCc1c[nH]c2ccccc12	KB-V1 cytotox 21µM
Fc1ccc(-c2csc(=Nc3cccc(C(F)(F)F)c3)n2Cc2ccc3c(c2)OCO3)cc1	none (no result: HT1080-NT tox, HT1080 IDH1KD tx)
CCCOc1ccc(C2=NNC(=O)CC2)cc1	KB-V1 cytotox 0.206µM
CCC(=O)c1ccc(OCC(O)Cn2c(C)nc3ccccc32)cc1 (configuration not stated)	KB-V1 cytotox 8.2µM, HT1080 IDH1KD tx 23.1µM
Cc1oc(-c2ccccc2)nc1CNS(=O)(=O)c1ccc(Cl)cc1	none (no result: HT1080-NT tox, HT1080 IDH1KD tx)
Cc1ccc(-n2c(=O)c3c(cnn3C)n(CC(=O)Nc3cccc(C)c3)c2=O)cc1	none (no result: HT1080-NT tox, HT1080 IDH1KD tx)
COc1ccc(CNC(=O)c2cc3cc4ccc(C)cc4nc3o2)cc1	none (no result: HT1080-NT tox, HT1080 IDH1KD tx)
N#C/C(=C\c1ccc(F)cc1)C(=O)NCC1CCCO1 (configuration not stated)	KB-V1 cytotox inconclusive (no result: HT1080-NT tox, HT1080 IDH1KD tx)
COc1cc(CN(CCN(C)C)Cc2ccccc2)ccc1OCc1ccccc1	HT1080-NT tox 23µM, KB-V1 cytotox inconclusive, KB-3-1 cytotox inconclusive, HT1080 IDH1KD tx 21µM
COc1ccccc1NC(=O)C(=O)NCCC1CCCCN1S(=O)(=O)c1cccs1 (configuration not stated)	KB-3-1 cytotox inconclusive
Cc1cc(Cl)n2nc(C)c(-c3ccc(Cl)cc3)c2n1	HT1080-NT tox inconclusive, HT1080 IDH1KD tx 18.4µM
CC(C)c1ccc(NC(=O)C2(C)Cc3ccccc3C(=O)O2)cc1 (configuration not stated)	KB-V1 cytotox inconclusive (no result: HT1080-NT tox, HT1080 IDH1KD tx)
CC(C)c1ccc(/C=N/NC(=O)c2cccc(Cl)c2)cc1	HT1080-NT tox 23µM, KB-V1 cytotox 8.2µM, KB-3-1 cytotox 13µM, HT1080 IDH1KD tx 21µM
COC(=O)N/N=C/c1ccc(-c2ccc(Cl)cc2Cl)o1	none
CC1CCN(S(=O)(=O)c2cc(C(=O)NCc3ccc(F)cc3)n(C)c2)CC1	none (no result: HT1080-NT tox, HT1080 IDH1KD tx)
CCN1CCN(Cc2ccc(NC(=O)c3ccc(C)c(NC(=O)c4ccno4)c3)cc2C(F)(F)F)CC1	KB-V1 cytotox inconclusive
COc1ccc(-n2c(C)cc(C(=O)Cn3nnc4ccccc4c3=O)c2C)cc1	HT1080-NT tox inconclusive, HT1080 IDH1KD tx inconclusive
Cc1noc(-c2ccc(N3CCCCC3)c([N+](=O)[O-])c2)n1	none (no result: HT1080-NT tox, HT1080 IDH1KD tx)
CC1CCc2onc(C(=O)NCc3ccco3)c2C1 (configuration not stated)	HT1080-NT tox 18.4µM, KB-V1 cytotox inconclusive, KB-3-1 cytotox inconclusive, HT1080 IDH1KD tx 13µM
COc1ccc(-c2nc(-c3cccc(C)c3)nc(N3CCN(C)CC3)c2C#N)cc1	KB-V1 cytotox 4.6µM, KB-3-1 cytotox 5.8µM
COc1cccc2[nH]c3c(N4CCC(C(N)=O)CC4)ncnc3c12	none
